Results filed as inconclusive are left out. Calls of active or inactive are those of the source. Unless noted, the call rests on the fitted dose curve.
Assays:
[1] = Nuclear factor erythroid 2-related factor 2/antioxidant responsive element (Nrf2/ARE) small molecule agonists: qHTS cell viability counter screen in human keratinocytes (AID 1919968; active means well fitted curve in the direction sought with a large enough effect in the repeat runs; an effect the other way counts as inactive or inconclusive; further: nearly all actives have a fitted effect of over 55% in size; further: potency means the concentration at half of the fitted maximal effect)
How it was run: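 KeratinoSens HaCaT cells, 1,500/well, preincubated 5 h, then exposed to compounds in DMSO for 23 h at 37 C/5% CO2. Viability read as CellTiter-Fluor fluorescence after 1 h, in the same wells as the ARE-luciferase read.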

[2] = Nuclear factor erythroid 2-related factor 2/antioxidant responsive element (Nrf2/ARE) small molecule agonists: luciferase reporter gene qHTS assay in human keratinocytes (AID 1919969); further: nearly all actives have a fitted effect of over 35% in size
[3] = biological target: Gonadotropin-releasing hormone receptor (Homo sapiens) (UniProt P30968); experiment: Human gonadotropin-releasing hormone receptor (GnRHR) small molecule agonists, calcium flux assay in GnRHR-HEK293 cells (AID 1920063); further: nearly all actives have a fitted effect of over 35% in size
Gonadotropin-releasing hormone receptor (Homo sapiens), sequence (P30968 whole entry, looked up): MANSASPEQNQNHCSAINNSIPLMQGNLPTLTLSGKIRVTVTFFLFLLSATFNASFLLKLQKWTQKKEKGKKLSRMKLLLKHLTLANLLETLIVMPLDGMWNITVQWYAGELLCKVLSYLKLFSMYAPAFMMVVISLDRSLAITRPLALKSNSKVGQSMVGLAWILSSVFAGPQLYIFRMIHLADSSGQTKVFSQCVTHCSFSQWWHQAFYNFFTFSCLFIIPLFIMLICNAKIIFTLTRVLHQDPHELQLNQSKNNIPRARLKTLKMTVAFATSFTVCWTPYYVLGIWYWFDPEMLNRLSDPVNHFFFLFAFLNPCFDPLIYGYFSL
How it was run: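 HEK293 cells stably expressing human GnRHR were dye-loaded for 1 h at 37 C. Compound was added in agonist mode and fluorescence (Ex/Em 480/540) recorded kinetically for 3 min. Fifteen concentrations, triplicates.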

[4] = biological target: KiSS-1 receptor (Homo sapiens) (UniProt Q969F8); experiment: Human kisspeptin (KISS1R) small molecule agonists, calcium flux assay in KISS1R-HEK293 cells (AID 1920064; active means well fitted curve in the direction sought with a large enough effect in the repeat runs; an effect the other way counts as inactive or inconclusive)
KiSS-1 receptor (Homo sapiens), sequence (Q969F8 whole entry, looked up): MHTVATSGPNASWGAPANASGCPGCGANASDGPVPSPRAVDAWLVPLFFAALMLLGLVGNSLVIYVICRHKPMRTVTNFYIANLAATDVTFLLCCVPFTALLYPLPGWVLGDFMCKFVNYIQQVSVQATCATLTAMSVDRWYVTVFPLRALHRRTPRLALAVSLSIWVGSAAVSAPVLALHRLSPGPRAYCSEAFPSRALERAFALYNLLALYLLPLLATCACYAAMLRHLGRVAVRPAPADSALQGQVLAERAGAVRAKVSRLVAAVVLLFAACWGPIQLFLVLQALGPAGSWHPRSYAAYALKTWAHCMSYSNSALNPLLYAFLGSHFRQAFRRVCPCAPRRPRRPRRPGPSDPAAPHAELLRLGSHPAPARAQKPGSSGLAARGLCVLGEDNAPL
How it was run: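 HEK293 cells stably expressing human KISS1R were loaded with calcium dye for 1 h at 37 C, then given compound; fluorescence (Ex/Em 480/540) was read kinetically for 3 min. Fifteen concentrations, triplicate.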

[5] = G protein-coupled receptor (GPCR) small molecule agonists, calcium flux assay: HEK293 wild type cell line counter screen (AID 1920065)
How it was run: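 Wild-type HEK293 cells plated 18 h, loaded with calcium dye 1 h at 37 C, then compounds added in agonist mode (ATP as positive control). Kinetic fluorescence Ex/Em 480/540 recorded 3 min at 1 sec intervals; 15 concentrations, triplicate.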

[6] = p53 small molecule agonists, cell-based qHTS assay with human liver microsomes (AID 1963577);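 further: p53 response element beta-lactamase reporter cells with liver microsomes plus NADPH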
How it was run: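 16 h, 37 C exposure of p53RE-bla cells to compounds with human liver microsomes and NADPH (0.5 mg/mL final each); detection via LiveBLAzer mixture, 2 h dark at room temperature.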

[7] = p53 small molecule agonists, cell-based qHTS assay with rat liver microsomes (AID 1963578)
How it was run: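 With rat liver microsomes and NADPH present (0.5 mg/mL final each), p53RE-bla cells are treated with compound for 16 h at 37 C. LiveBLAzer detection mixture is then applied for 2 h at room temperature in the dark.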

[8] = p53 small molecule agonists, cell-based qHTS assay with human liver microsomes: qHTS cell viability counter screen (AID 1963579); further: nearly all actives have a fitted effect of over 45% in size
How it was run: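 In this multiplexed counter screen, the reporter plates were subsequently treated with CellTiter-Glo so that cell viability, reflected by luminescence, could be recorded for p53RE-bla cells dosed 16 h with compounds under microsomal activation (HLM and NADPH).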

[9] = p53 small molecule agonists, cell-based qHTS assay with rat liver microsomes: qHTS cell viability counter screen (AID 1963580); further: nearly all actives have a fitted effect of over 45% in size
How it was run: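 p53RE-bla HCT-116 cells were exposed 16 h at 37 C to compounds with rat liver microsomes (0.5 mg/mL) and NADPH (0.5 mg/mL). Viability was measured in the same wells as ATP content by CellTiter-Glo luminescence.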

[10] = p53 small molecule agonists, cell-based qHTS assay: qHTS cell viability counter screen (AID 1963581); further: nearly all actives have a fitted effect of over 45% in size
How it was run: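 p53RE-bla HCT-116 cells, compounds added 5 h after plating and incubated 16 h at 37 C. Cytotoxicity measured in the same wells as intracellular ATP by CellTiter-Glo luminescence after 30 min at room temperature.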

[11] = p53 small molecule agonists, cell-based qHTS assay (AID 1963582; active means well fitted activation curve with a large enough effect in the signal ratio in the repeat runs, not every such curve was filed as active; the % refers to the signal ratio)
How it was run: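 p53RE-bla reporter cells, compounds added in DMSO after 5 h plating, incubated 16 h at 37 C. Beta-lactamase read via 2 h room-temperature LiveBLAzer B/G FRET substrate, fluorescence intensity.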

[12] = biological target: 5-hydroxytryptamine receptor 2A (Homo sapiens) (UniProt P28223); experiment: 5-hydroxytryptamine receptor 2A (HTR2A) small molecule agonists, cell-based qHTS assay (AID 1963587); further: nearly all actives have a fitted effect of over 30% in size; further: potency means the concentration at half of the fitted maximal effect
5-hydroxytryptamine receptor 2A (Homo sapiens), sequence (P28223 whole entry, looked up): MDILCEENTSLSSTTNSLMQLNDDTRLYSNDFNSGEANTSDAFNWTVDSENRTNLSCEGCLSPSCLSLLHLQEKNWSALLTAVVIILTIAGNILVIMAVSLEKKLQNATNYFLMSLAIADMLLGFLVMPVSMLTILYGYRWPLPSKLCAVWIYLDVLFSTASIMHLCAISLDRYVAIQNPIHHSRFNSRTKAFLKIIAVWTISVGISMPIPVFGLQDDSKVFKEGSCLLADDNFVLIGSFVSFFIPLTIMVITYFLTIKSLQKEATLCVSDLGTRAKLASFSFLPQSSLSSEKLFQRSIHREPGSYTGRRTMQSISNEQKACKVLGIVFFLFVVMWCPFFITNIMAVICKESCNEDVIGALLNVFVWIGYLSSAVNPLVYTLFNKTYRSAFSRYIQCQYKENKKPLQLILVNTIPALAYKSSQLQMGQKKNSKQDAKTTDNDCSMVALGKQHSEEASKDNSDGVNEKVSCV
How it was run: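 CHO cells stably expressing human HTR2A, plated 18 h, loaded with calcium dye 1 h at 37 C. Agonist mode: compounds added and intracellular calcium fluorescence recorded kinetically for 2 min at 1 sec intervals.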

[13] = biological target: Muscarinic acetylcholine receptor M1 (Homo sapiens) (UniProt P11229); experiment: Cholinergic receptor muscarinic 1 (CHRM1) small molecule antagonists, cell-based qHTS assay (AID 1963588); further: nearly all actives have a fitted effect of over 40% in size; further: potency means the concentration at half of the fitted maximal effect
Muscarinic acetylcholine receptor M1 (Homo sapiens), sequence (P11229 whole entry, looked up): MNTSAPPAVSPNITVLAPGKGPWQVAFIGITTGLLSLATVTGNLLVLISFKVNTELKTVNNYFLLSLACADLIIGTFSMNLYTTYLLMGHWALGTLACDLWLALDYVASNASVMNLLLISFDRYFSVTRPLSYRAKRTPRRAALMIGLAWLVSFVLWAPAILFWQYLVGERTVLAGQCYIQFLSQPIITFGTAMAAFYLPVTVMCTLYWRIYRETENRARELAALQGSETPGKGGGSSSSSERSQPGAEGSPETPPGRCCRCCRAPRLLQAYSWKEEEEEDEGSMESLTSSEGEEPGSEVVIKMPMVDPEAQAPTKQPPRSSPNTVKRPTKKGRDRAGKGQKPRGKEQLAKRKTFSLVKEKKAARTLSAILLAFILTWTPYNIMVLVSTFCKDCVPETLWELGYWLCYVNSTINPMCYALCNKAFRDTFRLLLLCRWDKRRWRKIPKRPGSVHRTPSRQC
How it was run: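 CHRM1-CHO calcium-flux assay, antagonist mode. Cells were seeded 18 h, dye-loaded 1 h at 37 C and given compound for 5 min at RT, then acetylcholine was added at 50nM. FDSS fluorescence was read 3 min; 15 concentrations, three runs.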

[14] = biological target: Muscarinic acetylcholine receptor M1 (Homo sapiens) (UniProt P11229); experiment: Cholinergic receptor muscarinic 1 (CHRM1) small molecule agonists, cell-based qHTS assay (AID 1963589); further: nearly all actives have a fitted effect of over 35% in size
How it was run: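 CHO cells stably expressing human CHRM1 were loaded with calcium dye for 1 h at 37 C, then compound was added in agonist mode. Intracellular calcium fluorescence was followed kinetically at 1 s intervals. Fifteen concentrations were tested in three independent runs.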

[15] = cAMP Responsive Elements (CRE) small molecule antagonists, cell-based qHTS assay (AID 1963591; active means well fitted inhibition curve with a large enough effect in the signal ratio in the repeat runs, not every such curve was filed as active; the % refers to the signal ratio)
How it was run: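 CRE-bla HEK293T cells plated 18 h, then given compound plus NKH477 at 0.25 uM final for 3 h at 37C. Beta-lactamase reporter read with LiveBLAzer B/G FRET substrate after 2 h at room temperature.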

[16] = biological target: Beta-2 adrenergic receptor (Homo sapiens) (UniProt P07550); experiment: Adrenergic beta2 receptor (ADRB2) small molecule antagonists, cell-based qHTS assay (AID 1963592); further: series mostly up to about 92 µM; nearly all actives have a fitted effect of over 50% in size
Beta-2 adrenergic receptor (Homo sapiens), sequence (P07550 whole entry, looked up): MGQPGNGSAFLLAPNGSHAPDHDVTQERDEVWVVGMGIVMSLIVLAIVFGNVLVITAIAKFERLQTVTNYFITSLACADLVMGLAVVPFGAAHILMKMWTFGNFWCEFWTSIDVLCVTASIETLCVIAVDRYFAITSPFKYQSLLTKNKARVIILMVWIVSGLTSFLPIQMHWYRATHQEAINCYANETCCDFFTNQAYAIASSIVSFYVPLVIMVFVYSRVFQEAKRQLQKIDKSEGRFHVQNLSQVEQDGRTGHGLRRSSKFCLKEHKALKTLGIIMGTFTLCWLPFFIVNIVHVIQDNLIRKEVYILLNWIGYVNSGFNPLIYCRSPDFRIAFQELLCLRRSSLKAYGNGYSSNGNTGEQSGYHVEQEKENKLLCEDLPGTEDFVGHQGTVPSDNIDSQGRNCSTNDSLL
How it was run: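 Cells (CHO, stable ADRB2 overexpression) incubated 18-20hr at 37C; compounds added from DMSO; agonist mix (1nM isoproterenol, 100uM IBMX, 25uM Ro-20-1724) added; 0.5hr RT; d2-cAMP and anti-cAMP-cryptate added; 1hr RT; 665/615 nm read.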

[17] = biological target: Beta-2 adrenergic receptor (Homo sapiens) (UniProt P07550); experiment: Adrenergic beta2 receptor (ADRB2) small molecule agonists, cell-based qHTS assay (AID 1963593);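 further: CHO cells stably overexpressing human ADRB2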
How it was run: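 CHO cells stably over-expressing ADRB2 were plated overnight at 37C, then dosed with compounds plus a stimulation mix containing 100uM IBMX and 25uM Ro-20-1724 for 0.5hr at room temperature. cAMP was measured by HTRF competition, 1hr.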

[18] = biological target: D(2) dopamine receptor (Homo sapiens) (UniProt P14416); experiment: Dopamine D2 receptor (DRD2) small molecule antagonists, cell-based qHTS assay (AID 1963595; active means well fitted inhibition curve with a large enough effect in the signal ratio in the repeat runs, with a control signal flat; the % refers to the signal ratio; further: potency means the concentration at half of the fitted maximal effect)
D(2) dopamine receptor (Homo sapiens), sequence (P14416 whole entry, looked up): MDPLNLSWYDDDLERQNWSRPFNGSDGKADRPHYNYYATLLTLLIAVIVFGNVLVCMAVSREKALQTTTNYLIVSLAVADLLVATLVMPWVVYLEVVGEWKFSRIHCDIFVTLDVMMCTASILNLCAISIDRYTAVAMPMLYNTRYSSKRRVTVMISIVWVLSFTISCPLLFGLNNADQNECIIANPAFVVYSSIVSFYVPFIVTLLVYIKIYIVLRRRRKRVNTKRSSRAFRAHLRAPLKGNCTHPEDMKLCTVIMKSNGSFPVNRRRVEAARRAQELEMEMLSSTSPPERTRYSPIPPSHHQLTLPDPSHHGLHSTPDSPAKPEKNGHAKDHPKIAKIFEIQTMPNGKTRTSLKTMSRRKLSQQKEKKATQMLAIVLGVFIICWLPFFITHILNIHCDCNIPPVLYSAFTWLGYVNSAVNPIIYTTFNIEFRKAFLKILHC
How it was run: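 DRD2-HEK293; 0.1 mM Ro20-1724; cpd 10 min RT; NKH477 200 nM + quinpirole 12 nM, 30 min RT; HTRF cAMP (cAMP-d2/anti-cAMP cryptate), 665/620 nm ratio after 1 h.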

[19] = cAMP Responsive Elements (CRE) small molecule agonists, cell-based qHTS assay (AID 1963590)
How it was run: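 CRE-bla HEK 293T cells, 2,000/well in DMEM with 10% dialyzed FBS and 25 mM HEPES, pre-incubated 18 h at 37 C, then exposed to compound 3 h at 37 C. Beta-lactamase reporter read with LiveBLAzer B/G FRET substrate after 2 h at room temperature.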

[20] = biological target: D(2) dopamine receptor (Homo sapiens) (UniProt P14416); experiment: Dopamine D2 receptor (DRD2) small molecule agonists, cell-based qHTS assay (AID 1963594); further: nearly all actives have a fitted effect of over 35% in size
How it was run: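 HEK293 cells stably expressing human DRD2, pre-treated with PDE inhibitor Ro20-1724 (0.1 mM final) and compound 10 min at room temperature, then stimulated with NKH477 (200nM […]) for 30 min. cAMP read by HTRF (665/620 nm).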
On the % scale 0 is the no-effect control and ±100 the full control effect.

COc1cc(NS(=O)(=O)c2ccc(N)cc2)ncn1
inactive: Potency [1] | Potency [2] | Potency [3] | outcome [4] | outcome [5] | Potency [6] | Potency [7] | Potency [8] | Potency [9] | Potency [10] | Potency [11] | Potency [12] | Potency [13] | Potency [14] | Potency [15] | Potency [16] | Potency [17] | Potency [18]

Cc1cn([C@@H]2O[C@H](CO)[C@@H](O)[C@@H]2F)c(=O)[nH]c1=O
inactive: Potency [1] | Potency [2] | Potency [3] | outcome [4] | outcome [5] | Potency [6] | Potency [7] | Potency [8] | Potency [9] | Potency [10] | Potency [11] | Potency [12] | Potency [13] | Potency [14] | Potency [19] | Potency [15] | Potency [16] | Potency [20] | Potency [18]

COc1cc2c(cc1OC)-c1cc3ccc(OC)c(OC)c3c[n+]1CC2
inactive: Potency [1] | Potency [2] | Potency [3] | outcome [4] | outcome [5] | Potency [6] | Potency [7] | Potency [8] | Potency [9] | Potency [10] | Potency [11] | Potency [12] | Potency [13] | Potency [14] | Potency [15]

CN(C)CCn1nnnc1SCC1=C(C(=O)O)N2C(=O)[C@@H](NC(=O)Cc3csc(N)n3)[C@H]2SC1
inactive: Potency [1] | Potency [2] | Potency [3] | outcome [4] | outcome [5] | Potency [6] | Potency [7] | Potency [8] | Potency [9] | Potency [10] | Potency [11] | Potency [12] | Potency [13] | Potency [14] | Potency [19] | Potency [15] | Potency [16] | Potency [20] | Potency [18]

CCCCCCCCOCCCN
inactive: Potency [2] | Potency [3] | outcome [4] | outcome [5] | Potency [6] | Potency [7] | Potency [8] | Potency [9] | Potency [10] | Potency [11] | Potency [13] | Potency [14] | Potency [19] | Potency [15] | Potency [16] | Potency [20]
active: Potency [1] 68.6 µM | Potency [12] 24.5 µM

O=P(O)(O)OCC(O)CO (stereo not drawn)
inactive: Potency [1] | Potency [2] | Potency [3] | outcome [4] | outcome [5] | Potency [6] | Potency [7] | Potency [8] | Potency [9] | Potency [10] | Potency [11] | Potency [12] | Potency [13] | Potency [14] | Potency [19] | Potency [15] | Potency [16] | Potency [17] | Potency [20] | Potency [18]

Cc1nc2n(c(=O)c1CCN1CCC(c3noc4cc(F)ccc34)CC1)CCC[C@H]2O
inactive: activity change, negative = cytotoxicity [1] 0.553% [at 19 µM] | activity, positive = activation [2] 1.67% [at 19 µM] | activity change [3] -1.01% [at 11.8 µM, active compounds read high] | activation [4] 2.67% [at 15.8 µM] | activation [5] -0.871% [at 11.8 µM] | activation [6] -1.61% [at 13.5 µM] | activation [7] -1.62% [at 13.6 µM] | activity change, negative = cytotoxicity [8] -2.44% [at 13.5 µM] | activity change, negative = cytotoxicity [9] 3.38% [at 13.5 µM] | activity change, negative = cytotoxicity [10] -16.9% [at 13.5 µM] | activation [11] -2.71% [at 13.5 µM] | activation [12] -9.85% [at 15.9 µM] | activation [14] -0.822% [at 15.8 µM] | activity change, negative = inhibition [15] 6.49% [at 18.9 µM] | activity change, negative = inhibition [16] -0.824% [at 19 µM] | Potency [17] | activation [20] -27% [at 19 µM]
active: Potency [13] 4.48 µM | Potency [18] 0.0326 µM
